We go through 49 molecules from PubChem BioAssay AID651815 (National Center for Advancing Translational Sciences (NCATS), 2012).

The structures appear in SMILES notation. Among all 2,100 compounds or so, about 1,100 (52%) were called active. Inconclusive results (about 29%) are left out. The set was probably picked from earlier hits. The list shows a part of the results. Values without a mark were called inactive. The call rests on the fitted dose curve; in most records, active means well fitted inhibition curve with a large enough effect; inconclusive means small, poorly fitted or top-dose-only effect; inactive means no such curve, though single readings can be large or run the other way.
On the % scale 0 is the no-effect control and ±100 the full control effect; potency means the concentration at half of the fitted maximal effect.

Chain of DNA dC->dU-editing enzyme APOBEC-3F (Homo sapiens) (Q8IUX4 whole entry, looked up): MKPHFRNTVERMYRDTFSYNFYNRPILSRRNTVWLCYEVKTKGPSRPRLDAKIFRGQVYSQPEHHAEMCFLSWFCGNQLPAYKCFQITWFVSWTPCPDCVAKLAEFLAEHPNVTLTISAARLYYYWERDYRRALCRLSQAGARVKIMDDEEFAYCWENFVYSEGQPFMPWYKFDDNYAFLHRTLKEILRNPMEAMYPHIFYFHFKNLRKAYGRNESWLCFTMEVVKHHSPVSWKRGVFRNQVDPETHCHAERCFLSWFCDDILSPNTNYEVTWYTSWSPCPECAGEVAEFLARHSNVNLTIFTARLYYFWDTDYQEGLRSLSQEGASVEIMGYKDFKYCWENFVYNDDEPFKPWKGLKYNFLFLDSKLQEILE

The target in this assay is DNA dC->dU-editing enzyme APOBEC-3F (Homo sapiens) (UniProt Q8IUX4). Description: qHTS for inhibitors of Vif-A3F interactions: Cherry picks counterscreen. Further: nearly all actives have a fitted effect of over 65% in size. To be noted: HeLa A3F-eYFP/Vif cells, eYFP fluorescence, 24 h; series mostly up to 46.1 µM; activity, negative = inhibitor: at the top concentration. From the text:
The recent discovery and characterization of host restriction factors, which provide a potent defense to invading retroviruses, has provided new targets for antiviral drug development. APOBEC3G (A3G) and APOBEC3F (A3F) are potent cytidine deaminases that block HIV-1 replication; HIV-1 expresses the Vif protein, which counteracts A3G and A3F by binding to them and inducing their proteasomal degradation. The Vif-A3G and Vif-A3F interactions provide two potential targets for development of small molecules which can interfere with the ability of Vif to degrade A3G or A3F. […] To identify inhibitors that can interfere with Vif mediated degradation of A3G and A3F, we have developed Hela cell lines that stably express A3G or A3F tagged with eYFP at the C-terminal end (A3G-eYFP or A3F-eYFP, respectively) and Vif. In the absence of an inhibitor, Vif induces degradation of A3G-eYFP and A3F-eYFP, and the cells are not fluorescent. In the presence of an inhibitor, it is expected that Vif will be unable to degrade A3G-eYFP and/or A3F-eYFP, resulting in an increase in yellow fluorescence. In this counterscreen assay, Vif A3F was screened against the cherry picks ordered from the MLSMR. NIH Chemical Genomics Center [NCGC] NIH Molecular Libraries Probe Centers Network [MLPCN] MLPCN Grant: MH093245 Assay Submitter (PI): Vinay Pathak, National Cancer Institute
A3F-Vif cells were harvested from T225 flask and resuspended in phenol free OPTI-MEM medium with 5% FBS. Then 5 uL of 140,000 cells/mL resuspended cells was dispensed into each well of low base Aurora COC 1,536-well plates (black walled, clear bottom) using a Multidrop Combi dispenser. After overnight culture at 37 deg C with 5% CO2, a total of 23 nL of compounds at 5 selected concentrations from the NPC or positive control (2 mM stock of MG132) in DMSO was transferred to each well of the assay plate using a pintool (Kalypsys, San Diego, CA), and the plates were further incubated at 37 deg C with 5% CO2 for 24 hours. After that, the plates were measured on Acumen Explorer (TTP Lab Tech). The fluorescence was detected by 488 nm/Ex and […].
Consider `COc1cc(/C=C2/SC(=S)N(CCC(=O)Nc3ccccc3)C2=O)cc(OC)c1OC`, for which the Potency was 23.1 µM (active).

In the case of `N#Cc1sc2nc(-c3cccs3)cc(-c3ccc(Cl)cc3)c2c1N`, the Potency is 12.5 µM (active).

`N#Cc1cc2ccccc2nc1SCc1ccccn1`: the Potency was 16.4 µM (active).

For the molecule `CCOC(=O)/C=c1/s/c(=C\c2c(OC)ccc3ccccc23)c(=O)n1CC(=O)NCC1CCCO1` (centres undefined), the Potency is 9.94 µM (active).

On to `CCCCn1c(N)c(N(Cc2ccccc2OC)C(=O)c2ccc([N+](=O)[O-])s2)c(=O)[nH]c1=O`, for which the “activity, negative = inhibitor” value is -16.1%.

On to `CC(C)N1CCc2c(sc(NC(=O)c3ccc(S(=O)(=O)N4CCOCC4)cc3)c2C#N)C1`, for which the Potency was 20.6 µM (active).

For `CC(=O)Nc1ccc2c(c1)Cc1ccc(Cl)cc1-2`, the “activity, negative = inhibitor” value is -0.691%.

Turning to `Cc1ccc(NC(=S)Nc2ccccn2)c(C)c1`, the “activity, negative = inhibitor” value was 1.93%.

Regarding `Cc1ccc(S(=O)(=O)N2CCCCC2CCNC(=O)C(=O)NCc2ccco2)cc1` (centres undefined), the Potency is 14 µM (active).

On to `CCN(CC)c1ccc(/C=C/C2=C3C=CC=CC3NC=C2)cc1` (centres undefined), for which the Potency is 23.1 µM (active).

For `COc1ccc(COc2cc(-c3cccc(OC)c3)nc3ccc(NC(=O)c4ccc(OC)cc4)cc23)cc1`, the Potency was 6.27 µM (active).

`O=C(C[n+]1cccc2cc(Cl)ccc21)c1ccc2ccccc2c1`: the Potency is 20.6 µM (active).

For the molecule `COc1ccccc1-c1cc(NC=O)c2ncc(-c3ccc(S(C)(=O)=O)cc3)n2c1`, the Potency was 5.59 µM (active).

With `CC(C)CN(CC(C)C)c1ccc(/C=C/c2ccnc3ccccc23)cc1`, the Potency is 20.6 µM (active).

As for `CCOc1cc(-c2nnc(SCC(=O)NCc3ccccc3)nc2-c2ccc(OC)c(OCC)c2)ccc1OC`, the Potency was 2.31 µM (active).

For `Cc1ccc(CNC(=O)c2cccc3c2C(=O)c2ccc(N4CCC(C)CC4)cc2S3(=O)=O)cc1`, the Potency was 14.6 µM (active).

Regarding `CN(C)c1ccc(/C=C/c2ccnc3ccccc23)cc1O`, the Potency is 18.4 µM (active).

On to `Cc1cc(NC(=O)CSc2nc3c(C)cccc3cc2C#N)no1`, for which the Potency is 6.51 µM (active).

Regarding `CCCCNc1c(-c2ccc(SC3CCCCC3)cc2)nc2cnccn12`, the Potency is 4.44 µM (active).

For the molecule `Cc1ccc(-c2ccc(/C=N/NC(N)=S)o2)cc1`, the “activity, negative = inhibitor” value is -1.63%.

On to `O=C(NCc1cccc(F)c1)c1cccc2c1C(=O)c1ccc(N3CCCC3)cc1S2(=O)=O`, for which the Potency is 17.7 µM (active).

As for `C(=C\c1c[nH]c2ccccc12)/c1ccc2ccccc2n1`, the Potency was 18.4 µM (active).

For the molecule `CCN(c1ccc(NC(=O)CCc2nc3sc4c(c3c(=O)[nH]2)CCCC4)cc1)C(C)C`, the “activity, negative = inhibitor” value was -28.5%.

As for `Fc1ccccc1Nc1nc2ccccc2n2nnnc12`, the Potency was 14.6 µM (active).

Regarding `Cc1cccc(C)c1OCC(=O)N/N=C/c1ccc2c(c1)OCO2`, the Potency is 3.53 µM (active).

As for `COc1ccc(S(=O)(=O)Nc2cccc(-c3ccc4nncn4n3)c2)cc1`, the Potency is 3.14 µM (active).

Turning to `Cc1cc(/C=C2\SC(=S)N(C)C2=O)c(C)n1-c1ccc(O)cc1`, the Potency was 18.4 µM (active).

Turning to `O=C(O)CSc1cc(NS(=O)(=O)c2cccc([N+](=O)[O-])c2)c2ccccc2c1O`, the “activity, negative = inhibitor” value is -21% [at 36.9 µM].

Turning to `CN1CCN(c2nc3ccccc3nc2NS(=O)(=O)c2ccc(Br)cc2)CC1`, the Potency was 18.4 µM (active).

Turning to `CCOC(=O)c1c(-c2ccc(OC)cc2)csc1/N=C/C1C(=O)CCCC1=O`, the “activity, negative = inhibitor” value was -17.2%.

In the case of `CC[n+]1c(C=C2C=C(C)OC(C)=C2)sc2ccccc21`, the Potency is 4.61 µM (active).

`O=C(NCc1cc(C(F)(F)F)ccc1Cl)c1cccc2c1C(=O)c1ccc(N3CCOCC3)cc1S2(=O)=O`: the Potency is 18.4 µM (active).

Take `c1ccc(-c2nccc(-c3ccc4c(c3)OCO4)n2)cc1`: the Potency was 5.59 µM (active).

For the molecule `COc1ccccc1CNc1nc2ccc(C)cc2n2nnnc12`, the Potency is 23.1 µM (active).

With `N#CC(C(=S)Nc1ccccc1)c1nc2ccccc2[nH]1` (centres undefined), the “activity, negative = inhibitor” value is -11.5%.

Turning to `COc1ccccc1-c1cc(-c2ccccc2)nc(SC(C(N)=O)c2ccccc2)c1C#N` (centres undefined), the Potency is 17.7 µM (active).

In the case of `c1ccc(Nc2nc(-c3ccccn3)cs2)cc1`, the “activity, negative = inhibitor” value is -11.1%.

Consider `COc1cc2c(c(OC)c1OC)-c1ccc(N(C)CC(OC)OC)c(=O)cc1[C@@H](NC(C)=O)CC2`, for which the Potency was 1.12 µM (active).

As to `Cc1cc(C)c(N2C(=O)CC(Sc3ccccc3N)C2=O)c(C)c1` (centres undefined), the Potency is 15.8 µM (active).

Take `COc1ccc(NC(=O)CN2C(=O)C3(SCC(=O)N3c3ccccc3)c3ccccc32)cc1Cl` (centres undefined): the “activity, negative = inhibitor” value was 0.792%.

On to `COc1ccc2c(c1)c1nc3ccccc3nc1n2Cc1ccc(OC)c(OC)c1`, for which the Potency is 18.4 µM (active).

Consider `CCOC(=O)N1CCC(Nc2nc3ccccc3n3nnnc23)CC1`, for which the Potency was 18.4 µM (active).

For the molecule `COc1ccccc1N1CCN(C(=O)c2cc(=O)c3cc(C)cc(C)c3o2)CC1`, the Potency was 0.125 µM (active).

Regarding `CCOc1ccc(-n2nnnc2SCC(=O)c2ccccc2)cc1`, the Potency was 15.8 µM (active).

Take `CCCCn1c(N)c(N(CCC(C)C)C(=O)c2ccc([N+](=O)[O-])o2)c(=O)[nH]c1=O`: the “activity, negative = inhibitor” value is -13.3%.

Turning to `O=C(NCc1cccnc1)c1cccc(NS(=O)(=O)c2ccc(Br)cc2)c1`, the Potency is 6.27 µM (active).

With `C/C(=N\Nc1nc(C)cc(-c2ccccc2)n1)c1ccc(F)cc1`, the “activity, negative = inhibitor” value is -4.82%.

With `CCN(CC)c1nc(C=Cc2ccc(N(C)C)cc2)c2nccnc2n1`, the Potency was 0.58 µM (active).

`Cc1ccc(/C=N/NC(=O)C2COc3ccccc3O2)s1` (centres undefined): the Potency is 4.98 µM (active).
